# Sfp inh = Sfp phosphopantetheinyl transferase inhibition; Biochemical Sfp PPTase activity, qHTS; AID 1490; Q9F4F7; hit rate 3.5% among 310,000; Potency, µM, inactives show largest response in the series, negative = inhibition, actives largely listed as inhibitors;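 further: the enzyme is Sfp with the accession as filed and its product quenches rhodamine fluorescence; 0% = enzyme reaction without inhibitor and -100% = no enzyme wells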
#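 Buffer: 50 mM Hepes-Na pH 7.6, 10 mM MgCl2, 0.01% Nonidet P-40, 0.01% BSA. Enzyme 15 nM, pre-exposed to compound 15 min; substrates then added and fluorescence change tracked over 30 min.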
# HP1b chromo inh = blocks HP1-beta chromodomain binding to methylated histone tails | Potency, µM (series often up to 114 µM), for the others: at the highest dose activity change, negative = inhibition, hits mostly inhibitors | hit rate 0.56% among 390,000 | AlphaScreen HP1-beta / biotin-H3K9me3 peptide binding; further: nearly all actives have a fitted effect of over 70% in size
# Target sequence (P83916 whole entry, looked up): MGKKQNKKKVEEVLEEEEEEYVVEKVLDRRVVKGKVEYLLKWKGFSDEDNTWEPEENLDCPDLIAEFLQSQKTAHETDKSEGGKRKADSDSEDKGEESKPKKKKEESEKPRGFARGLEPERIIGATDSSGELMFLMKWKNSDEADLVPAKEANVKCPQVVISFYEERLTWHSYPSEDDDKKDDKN
#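 HP1-beta protein (50 nM final) preincubated 30 min at room temperature with biotinylated H3(1-18)K9me3 peptide (50 nM) in PBS pH 7.4, 0.01% Tween-20, then compound added for 30 min. AlphaScreen streptavidin donor/nickel chelate acceptor beads (10 ug/mL final), 30 min dark, luminescence read.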
# G9a inh = inhibitors of human histone lysine methyltransferase G9a; Q96KQ7; G9a H3K9 monomethylation, AlphaScreen, 2 h; Potency, µM (series often up to 102 µM), for inactives: at the top dose activity, negative = inhibition, actives largely listed as inhibitors; hit rate 8.8% among 350,000; further: on the % scale 0 is the no-effect control and ±100 the full control effect; nearly all actives have a fitted effect of over 75% in size
# Target sequence (Q96KQ7 913-1193 limits assumed): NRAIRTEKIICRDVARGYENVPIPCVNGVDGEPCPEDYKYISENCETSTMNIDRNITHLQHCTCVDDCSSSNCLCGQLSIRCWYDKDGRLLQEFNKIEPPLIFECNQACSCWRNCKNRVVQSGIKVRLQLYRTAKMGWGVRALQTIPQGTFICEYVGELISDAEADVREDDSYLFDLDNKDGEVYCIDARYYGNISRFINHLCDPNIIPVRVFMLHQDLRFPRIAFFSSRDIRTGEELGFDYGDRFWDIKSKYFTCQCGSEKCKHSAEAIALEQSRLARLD
#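 AlphaScreen read-out: biotin-H3K9 peptide (500 nM) methylation by 20 nM enzyme with 20 uM SAM, 2 h at room temperature after 15 min compound preincubation; anti-monomethyl H3K9 antibody plus donor/acceptor beads, 10 min dark.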
# JMJD2A Tudor inh = blocks the human JMJD2A Tudor domain; O75164; AlphaScreen JMJD2A-Tudor / H3K4me3 peptide binding; Potency, µM (series often up to 114 µM), without a hit: at the highest dose activity change, negative = inhibition, actives largely listed as inhibitors; hit rate 4.4% among 390,000; further: on the % scale 0 is the no-effect control and ±100 the full control effect; nearly all actives have a fitted effect of over 50% in size
# L3MBTL1 block = L3MBTL1 (human) inhibition; AlphaScreen L3MBTL1–H3K9me1 peptide binding; hit rate 0.66% among 230,000; Potency, µM (doses to about 57.1 µM), for the others: at the highest dose activity, negative = inhibition, hits mostly inhibitors; further: on the % scale 0 is the no-effect control and ±100 the full control effect; nearly all actives have a fitted effect of over 60% in size
#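 L3MBTL1 50 nM + b-AHA-H3(1-15)K9me1 75 nM, 30 min RT; compound added, 30 min RT; streptavidin donor/Ni-chelate acceptor beads 10 ug/mL each final, 30 min RT dark; AlphaScreen read.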
# BAZ2B inh = inhibitors of human BAZ2B bromodomain; Q9UIF8; AlphaScreen BAZ2B-H3K14Ac peptide displacement; Potency, µM (series often up to 114 µM), without a hit: top-dose activity change, negative = inhibition, most hits filed as inhibitors; hit rate 4.4% among 360,000; AID 504333; further: on the % scale 0 is the no-effect control and ±100 the full control effect; nearly all actives have a fitted effect of over 60% in size
#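 BAZ2B (50 nM) with biotin-H3(5-23)K14Ac peptide (50 nM) in PBS pH 7.4, 0.01% Tween-20, preformed 30 min, then compound 30 min at room temperature; top concentration 110uM. AlphaScreen streptavidin donor/nickel chelate acceptor beads (10 ug/mL final), 20 min dark, signal read.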
# * hit, by the source's call; ? = inconclusive; . = not tested or not shown; [ ] = another dose, or the depositor's remark. Sampled rows, rich in hits. Any-hit rate of the full collection: about 12%. The call rests on the fitted dose curve; in most records, active means well fitted curve in the direction sought with a large enough effect; inconclusive means small, poorly fitted or top-dose-only effect, or another doubt; inactive means no such curve, though single readings can be large; an effect the other way counts as inactive or inconclusive. Potency means the concentration at half of the fitted maximal effect.
SMILES,Sfp inh,HP1b chromo inh,G9a inh,JMJD2A Tudor inh,L3MBTL1 block,BAZ2B inh
Cc1ccc(Cl)cc1N(C)C(=O)c1cc2c(Cl)nc3ccccc3c2s1,.,51%,6%[59 µM],4%,.,-4%
O=C(Nc1ccc2c(c1)OCO2)c1ccccn1,.,?,1.6µM*,4.5µM*,-3%,?
Oc1ccc(/C=C/c2nc(-c3ccccc3O)n(-c3ccccc3)n2)cc1,?,-10%,-1%[12.7 µM],?,-5%,?
Cc1cc(=O)n2nc(N3CCC(C(=O)Nc4c(C)cccc4C)CC3)sc2n1,.,63%,35%[59 µM],-3%,.,0%
CNC(=O)CSc1nnc(-c2ccccn2)n1Cc1ccco1,5%,33%,.,-4%,3%,?
Cc1ccc(-n2c(SCC(=O)N3Cc4ccccc4CC3C(=O)O)nnc2-c2cccnc2)c(C)c1 (configuration not stated),11%,56%,45µM*,-3%,-11%,13%
C[C@@H](O)[C@@H]1NC(=O)c2cc([N+](=O)[O-])cc(I)c2NCC[C@@H](C(N)=O)NC(=O)CNC1=O,-6%,25%,50µM*,-21%,5%,-4%
CCc1ccc(C(=O)CSC2=C(C#N)C(c3ccco3)C(C(C)=O)=C(C)N2)cc1 (configuration not stated),56µM*,49%,40µM*,-10%,-20%,-3%[57.1 µM]
Cc1ccc(NC(=O)N2CCc3ccccc3C2)c(C)c1,11%,31%,-5%,-6%,.,-12%
Cc1ccc(C(C)C)cc1OCCOCCN1CCCC1,-5%,?,13µM*,7.1µM*,.,?
CS(=O)(=O)Nc1cccc(-c2ccc3ncnc(NCCN4CCOCC4)c3c2)c1,34%,.,-8%[0.501 µM],.,.,.
c1ccc(CSc2nnc(Cc3ccccc3)o2)cc1,?,46%,?,79µM*,33%,56%
O=C(O)c1ccc(COc2ccc(/C=N/NC(=O)c3cccs3)cc2)cc1,8%,3%,10µM*,-24%,3%,-29%
COc1ccc(-c2noc(CSc3nnc(-c4ccncc4)n3-c3ccc(C)c(C)c3)n2)cc1,.,31%,-3%[59 µM],-33%,.,-13%
CCOC(=O)c1c(NC(=O)c2cc(-c3ccc(Cl)s3)nc3ccccc23)sc(C(N)=O)c1C,4%,38%,-5%[59 µM],-8%,-12%,-1%
CCOC(=O)c1ccc(-n2c(CN3CCN(CC)CC3)nc3ccc([N+](=O)[O-])cc3c2=O)cc1,-6%,35%,56µM*,-15%,.,.
CCCn1c(Cc2ccccc2)n[nH]c1=S,14%,5%,?,7.1µM*,.,2%
COc1ccc(OC)c(-n2c(-c3ccc(O)cc3O)n[nH]c2=S)c1,89µM*,10%,.,4µM*,46%,-8%
Cc1cccc(C(=O)NC(=S)Nc2ccc(Cc3ccncc3)cc2)c1,-29%,-42%,32µM*,?,-4%,?
CC(C)c1nnc(NC(=O)COc2ccc3c(c2)OCO3)s1,-4%,-24%,-19%,-18%,.,-16%
O=C1c2cccc3cccc(c23)C(=O)N1c1ccc(O)cc1,50µM*,24%,-14%,-25%,-3%,79µM*
CCCCCCCCCCn1c2c(c(=N)c3c1CCC3)CCC2,28µM*,29%,55%[12.7 µM],-16%,7%,7%

# Compound activity from PubChem.
